The values below come from PubChem BioAssay (EPA / NIEHS).

The structures appear in SMILES notation. Values joined by “and” are separate entries in the source; they are usually repeats but may differ in a detail not shown here. Equal entries are not always repeated. Results filed as inconclusive are left out. The source holds several records for some structures; these can differ, active in one and inactive in another. Active and inactive are the calls of the source. The calls were made as follows, unless noted: active = hit-call score of the fitted dose curve at least 0.9, where 1 is the maximum; inactive = score below 0.9.

Test [1] is described as follows: BSK_3C_TissueFactor: BioMAP Diversity Plus: 3C Assay for Tissue Factor Biomarker Activity (AID 2282997). As to conditions: BioMAP 3C HUVEC, tissue factor biomarker readout; actives raise or lower the signal. The gist of the method: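 Tissue factor on primary human umbilical vein endothelium was read by ELISA 24 h after dosing, gain or loss relative to DMSO. Cytotoxicity ran alongside via SRB (0.1%, TCA-fixed, 560 nm).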

Read-out in test [2]: Intercellular Adhesion Molecule 1 (ICAM1), ICAM1 (gene 3383)
Briefly: BSK_3C_ICAM1: BioMAP Diversity Plus: 3C Assay for Intercellular Adhesion Molecule 1 (ICAM1) Biomarker Activity (AID 2283003). The settings on record: primary human endothelial cells (HUVEC); actives raise or lower the signal. Put shortly: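 ELISA read-out of ICAM-1; HUVEC (primary human), 3C system, 24 h post-dosing; bidirectional fit vs DMSO baseline.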

Read-out in test [3]: E-selectin (Homo sapiens) (UniProt P16581)
Briefly: BSK_3C_Eselectin: BioMAP Diversity Plus: 3C Assay for Eselectin Biomarker Activity (AID 2283015).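 As to outcome: cell surface E-selectin protein quantified by ELISA 24 h after dosing.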 The settings on record: primary human endothelial cells (HUVEC); actives raise or lower the signal. Put shortly:
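E-selectin ELISA readout, fitted bidirectionally relative to DMSO, taken 24 h post-dosing in HUVEC cultures of the 3C system. Overt cytotoxicity tracked with sulforhodamine B staining of parallel wells.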

Read-out in test [4]: Matrix Metallopeptidase 1 (MMP1), MMP1 (gene 4312)
Kind of test: BSK_BE3C_MMP1: BioMAP Diversity Plus: BE3C Assay for Matrix Metallopeptidase 1 (MMP1) Biomarker Activity (AID 2283024). The settings on record: primary human bronchial epithelial cells; actives raise or lower the signal. Put shortly: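 ELISA read-out of MMP1 in human lung bronchial epithelial primary cultures, 24 h post-dose; bidirectional curve fit vs DMSO baseline, gain or loss of signal scored.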

Read-out in test [5]: Pselectin, SELP (gene 6403)
Kind of test: BSK_4H_Pselectin: BioMAP Diversity Plus: 4H Assay for Pselectin Biomarker Activity (AID 2283026). As to conditions: primary human endothelial cells (HUVEC); actives raise or lower the signal. The gist of the method:
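HUVEC, 24 h chemical exposure; P-selectin read by ELISA. Bidirectional curve fit vs DMSO baseline; gain or loss of signal scored.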

Read-out in test [6]: Human Leukocyte Antigen - DR isotype (HLADR), HLA-DRA (gene 3122)
Briefly: BSK_BE3C_HLADR: BioMAP Diversity Plus: BE3C Assay for Human Leukocyte Antigen - DR isotype (HLADR) Biomarker Activity (AID 2283032). The settings on record: primary human bronchial epithelial cells; actives raise or lower the signal. Put shortly:
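Primary human bronchial epithelial cells (BE3C); 24 h chemical exposure; HLA-DR by ELISA; bidirectional curve fit vs DMSO baseline.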

Read-out in test [7]: Vascular cell adhesion molecule 1 (VCAM1), VCAM1 (gene 7412)
Kind of test: BSK_4H_VCAM1: BioMAP Diversity Plus: 4H Assay for Vascular cell adhesion molecule 1 (VCAM1) Biomarker Activity (AID 2283033).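 As to outcome: cell-surface VCAM-1 protein measured by ELISA.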 As to conditions: primary human endothelial cells (HUVEC); actives raise or lower the signal. Put shortly: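 HUVEC, 24 h post-dose; VCAM-1 by ELISA. Bidirectional curve fit vs DMSO baseline. Parallel SRB total-protein stain (0.1% SRB after 10% TCA fixation, 560 nm) for cytotoxicity.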

Read-out in test [8]: Interferon-gamma inducible Protein 10 (IP10), CXCL10 (gene 3627)
Briefly: BSK_BE3C_IP10: BioMAP Diversity Plus: BE3C Assay for Interferon-gamma inducible Protein 10 (IP10) Biomarker Activity (AID 2283034). As to conditions: primary human bronchial epithelial cells; actives raise or lower the signal. The gist of the method: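 ELISA readout of IP-10 in BE3C system: primary human bronchial epithelial cells, 24 h post-dosing; bidirectional curve fit vs DMSO baseline.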

Read-out in test [9]: urokinase plasminogen activator (uPA), PLAU (gene 5328)
Briefly: BSK_BE3C_uPA: BioMAP Diversity Plus: BE3C Assay for urokinase plasminogen activator (uPA) Biomarker Activity (AID 2283038).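 Also: uPA protein level quantified by ELISA in cell cultures; uPA read one day after compound addition.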 The settings on record: primary human bronchial epithelial cells; actives raise or lower the signal. Put shortly: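 ELISA for uPA on human primary bronchial epithelial cultures 24 h post-treatment, gain or loss against DMSO. Parallel SRB staining (0.1% after 10% TCA fixation, 560 nm) assessed overt cytotoxicity.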

Read-out in test [10]: Interleukin-6 (IL6), IL6 (gene 3569)
Briefly: BSK_CASM3C_IL6: BioMAP Diversity Plus: CASM3C Assay for Interleukin-6 (IL6) Biomarker Activity for (AID 2283040). As to conditions: primary human coronary artery smooth muscle cells; actives raise or lower the signal.

Read-out in test [11]: Tissue Factor, F3 (gene 2152)
Briefly: BSK_CASM3C_TissueFactor: BioMAP Diversity Plus: CASM3C Assay for Tissue Factor Biomarker Activity (AID 2283052).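 Also: cell surface tissue factor protein level read by ELISA.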 The settings on record: primary human coronary artery smooth muscle cells; actives raise or lower the signal.

Read-out in test [12]: Urokinase-type plasminogen activator receptor (uPAR), PLAUR (gene 5329)
Briefly: BSK_CASM3C_uPAR: BioMAP Diversity Plus: CASM3C Assay for Urokinase-type plasminogen activator receptor (uPAR) Biomarker Activity (AID 2283054).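 Also: cell-surface uPAR protein level quantified by ELISA.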 The settings on record: primary human coronary artery smooth muscle cells; actives raise or lower the signal.

Read-out in test [13]: Tissue Factor, F3 (gene 2152)
Kind of test: BSK_LPS_TissueFactor: BioMAP Diversity Plus: LPS Assay for Tissue Factor Biomarker Activity (AID 2283084). The settings on record: primary human HUVEC with PBMC; actives raise or lower the signal. Put shortly:
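Compound was added to an endothelial cell/PBMC co-culture, and after 24 h tissue factor (CD142) was read by ELISA. Gain or loss of signal was fitted against a DMSO baseline, and parallel SRB staining (560 nm) tracked overt cytotoxicity.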

Test [14] can be described thus: ATG_M_32_TRANS: Attagene TRANS-FACTORIAL HepG2 Assay for M32 Transcription Factor (Internal Marker) (AID 2282984; active = hit-call score of the fitted dose curve at least 0.9, where 1 is the maximum;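 also: transcript level of a background control reporter unit measured by RT-PCR and capillary electrophoresis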). As to conditions: HepG2 Attagene TRANS M32 internal marker reporter. The gist of the method: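 Fluorescence-detected mRNA induction, HepG2 liver cells, 24 h after dosing. Multiple GAL4-UAS reporter units introduced by transient transfection; background-control endpoint analysed for gain of signal against DMSO.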

Test [15] can be described thus: ATG_NFI_CIS: Attagene CIS-FACTORIAL HepG2 Assay for human Nuclear Factor I (NFI) (AID 2282989). As to conditions: HepG2 cis-regulatory reporter, NFI response element transcription; actives raise or lower the signal. The gist of the method: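 Read-out: reporter mRNA via RT-PCR plus capillary electrophoresis with fluorescence detection. Transiently transfected HepG2 (endogenous TF activity on cis promoters), 24 h compound exposure; gain or loss of signal fitted against DMSO.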

The target of test [16] is human Peroxisome Proliferator-activated Receptor alpha (PPARa), PPARA (gene 5465) (UniProt Q07869). Briefly: ATG_PPARa_TRANS: Attagene TRANS-FACTORIAL HepG2 Assay for human Peroxisome Proliferator-activated Receptor alpha (PPARa) (AID 2283001; active = hit-call score of the fitted dose curve at least 0.9, where 1 is the maximum). Put shortly:
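Exposure: 24 h, transiently transfected HepG2 cells. Endpoint: GAL4-UAS reporter mRNA, RT-PCR with capillary electrophoresis fluorescence. Baseline: DMSO; increases fitted.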

Test [17] deals with Nuclear receptor subfamily 1 group I member 2 (Homo sapiens) (UniProt O75469). Briefly: ATG_PXR_TRANS: Attagene TRANS-FACTORIAL HepG2 Assay for human Pregnane X Receptor (PXR) (AID 2283008; active = hit-call score of the fitted dose curve at least 0.9, where 1 is the maximum). The gist of the method:
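Trans-factorial format: exogenous NR-Gal4 fusion activity, not endogenous factor, in transfected human HepG2 liver cells. After 24 h dosing, RNA isolated, reverse-transcribed, amplified and resolved by capillary electrophoresis; induction scored versus DMSO.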

For test [18], the target named is mouse Estrogen Receptor alpha (Era), Esr1 (gene 13982) (UniProt P19785). Briefly: NVS_NR_mERa: NovaScreen (NVS) Nuclear Receptor Binding Assay for mouse Estrogen Receptor alpha (Era) (AID 2283378; active = hit-call score of the fitted dose curve at least 0.9, where 1 is the maximum;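 also: hit means loss of bound radioligand signal relative to DMSO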). Put shortly: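 Filter radiodetection of radioligand displacement from extracted receptor protein, measured 18 h post-dose. Single 25 uM concentration in duplicate initially, with concentration-series follow-up. Binding loss fitted relative to DMSO.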
mouse Estrogen Receptor alpha (Era), Esr1 (gene 13982), sequence (P19785 whole entry, looked up): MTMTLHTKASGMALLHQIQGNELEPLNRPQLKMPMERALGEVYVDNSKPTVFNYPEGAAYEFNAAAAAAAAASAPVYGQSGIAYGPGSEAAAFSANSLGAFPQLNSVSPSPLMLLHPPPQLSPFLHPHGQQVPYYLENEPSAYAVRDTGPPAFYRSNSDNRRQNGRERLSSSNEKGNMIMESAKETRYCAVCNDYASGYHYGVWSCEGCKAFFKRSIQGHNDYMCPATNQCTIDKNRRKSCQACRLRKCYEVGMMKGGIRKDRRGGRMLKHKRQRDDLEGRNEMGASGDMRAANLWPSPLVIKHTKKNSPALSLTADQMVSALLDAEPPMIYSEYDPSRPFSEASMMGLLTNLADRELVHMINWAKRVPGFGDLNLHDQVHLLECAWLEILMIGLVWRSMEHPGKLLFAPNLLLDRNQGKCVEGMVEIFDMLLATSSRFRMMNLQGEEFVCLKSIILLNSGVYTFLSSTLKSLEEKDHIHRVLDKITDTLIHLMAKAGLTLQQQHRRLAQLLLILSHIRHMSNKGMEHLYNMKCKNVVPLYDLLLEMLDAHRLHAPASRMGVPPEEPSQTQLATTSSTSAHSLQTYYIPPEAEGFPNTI

A short description of test [19]: ATG_XTT_Cytotoxicity: Cytotoxicity Assessment in the Attagene TRANS-FACTORIAL HepG2 Assay (AID 2283584; active = hit-call score of the fitted dose curve at least 0.9, where 1 is the maximum). Put shortly:
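Viability endpoint from XTT after 24 h chemical exposure of reporter-transfected human HepG2 liver cells; signal loss fitted relative to DMSO negative control.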

Test [20] in a line: ATG_SREBP_CIS: Attagene CIS-FACTORIAL HepG2 Assay for human Sterol Regulatory Element Binding (SREBP) (AID 2282962). As to conditions: HepG2 Attagene cis-factorial SREBP reporter, mRNA; actives raise or lower the signal. Put shortly:
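Readout: fluorescent reporter-transcript peaks resolved by capillary electrophoresis after RT-PCR. Cells were human HepG2 carrying transfected cis-promoter reporter constructs, dosed for 24 h. Gain or loss of signal was fitted against DMSO controls.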

human Peroxisome Proliferator-activated Receptor alpha (PPARa), PPARA (gene 5465), sequence (Q07869 whole entry, looked up, the tested form may be a part): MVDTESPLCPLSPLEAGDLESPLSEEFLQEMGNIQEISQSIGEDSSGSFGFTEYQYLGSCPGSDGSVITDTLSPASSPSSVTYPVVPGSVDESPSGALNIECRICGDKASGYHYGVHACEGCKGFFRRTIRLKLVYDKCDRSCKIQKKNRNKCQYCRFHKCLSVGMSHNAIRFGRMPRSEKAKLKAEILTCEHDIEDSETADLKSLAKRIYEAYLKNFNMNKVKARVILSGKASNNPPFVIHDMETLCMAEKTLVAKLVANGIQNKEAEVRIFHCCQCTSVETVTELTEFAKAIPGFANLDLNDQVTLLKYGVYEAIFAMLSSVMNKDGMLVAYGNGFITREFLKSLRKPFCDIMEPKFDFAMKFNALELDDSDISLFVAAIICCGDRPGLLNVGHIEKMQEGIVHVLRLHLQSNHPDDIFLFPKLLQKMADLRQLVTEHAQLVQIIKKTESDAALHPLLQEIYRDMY
E-selectin (Homo sapiens), sequence (P16581 whole entry, looked up): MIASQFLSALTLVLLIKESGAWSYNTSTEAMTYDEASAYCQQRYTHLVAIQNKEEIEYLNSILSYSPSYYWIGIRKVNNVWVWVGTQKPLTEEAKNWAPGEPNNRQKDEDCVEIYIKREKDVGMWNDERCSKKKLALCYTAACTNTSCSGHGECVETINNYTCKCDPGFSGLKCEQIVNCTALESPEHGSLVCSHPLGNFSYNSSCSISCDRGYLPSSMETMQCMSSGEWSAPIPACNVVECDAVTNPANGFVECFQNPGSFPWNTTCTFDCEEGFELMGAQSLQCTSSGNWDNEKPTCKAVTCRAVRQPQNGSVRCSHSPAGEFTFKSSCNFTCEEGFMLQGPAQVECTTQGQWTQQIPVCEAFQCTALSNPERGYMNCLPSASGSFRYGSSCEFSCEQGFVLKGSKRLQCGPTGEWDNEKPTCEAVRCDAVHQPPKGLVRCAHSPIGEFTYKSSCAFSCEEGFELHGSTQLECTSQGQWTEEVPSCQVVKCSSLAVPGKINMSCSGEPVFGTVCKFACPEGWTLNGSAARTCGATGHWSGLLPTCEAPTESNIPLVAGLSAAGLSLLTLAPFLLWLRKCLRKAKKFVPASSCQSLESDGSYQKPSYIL
Nuclear receptor subfamily 1 group I member 2 (Homo sapiens), sequence (O75469 whole entry, looked up, the tested form may be a part): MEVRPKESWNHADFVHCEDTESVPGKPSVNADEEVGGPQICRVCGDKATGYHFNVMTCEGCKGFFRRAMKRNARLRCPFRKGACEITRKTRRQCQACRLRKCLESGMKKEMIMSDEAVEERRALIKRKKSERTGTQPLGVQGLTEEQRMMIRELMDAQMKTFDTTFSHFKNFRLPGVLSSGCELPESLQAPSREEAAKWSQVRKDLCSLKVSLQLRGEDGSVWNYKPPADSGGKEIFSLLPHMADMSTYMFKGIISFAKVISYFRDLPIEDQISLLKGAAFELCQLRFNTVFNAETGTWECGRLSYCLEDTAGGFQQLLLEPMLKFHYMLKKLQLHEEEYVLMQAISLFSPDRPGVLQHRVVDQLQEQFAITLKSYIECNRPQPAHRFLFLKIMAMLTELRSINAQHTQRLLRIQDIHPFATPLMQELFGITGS

For the compound `CC(C)C1OCCN1CCOC(=O)NCCCCCCNC(=O)OCCN1CCOC1C(C)C` (configuration not stated), the result in [1], in test [2], in test [3], in test [4], in test [5] and in test [6] was inactive. Further, the outcome in [7], in test [8], in test [9], in test [10], in test [11] and in test [12] was inactive. Besides, in [13], the result was inactive.
As to `C=CC(C)(CCC=C(C)C)OC(=O)c1ccccc1` (configuration not stated), the outcome in test [14], in test [15], in test [16], in test [18] and in test [19] was inactive. Moreover, in test [17], the AC50 is 8.68 µM (active).
Consider `CC(C)CC(=O)CC(C)C`, for which the compound was classed as inactive in test [20], in test [15], in test [17] and in test [19].
As to `CCCCCCOC(=O)CCCCCCCC(=O)OCCCCCC`, the outcome in test [20], in test [14], in [15], in [16], in test [17] and in test [19] was inactive.
As to `Cc1c(C(N)=O)cc([N+](=O)[O-])cc1[N+](=O)[O-]`, the result in [1], in test [2], in [3], in test [4], in test [5] and in [6] was inactive. Moreover, the outcome in [7], in test [8], in [9], in test [10], in [11] and in test [12] was inactive. In addition, the result in [13] was inactive. Also, the AC50 was 27.8 µM (active) in test [6] and 32.6 µM (active) in test [8].
On to `COc1cccc(OC)c1C(=O)O`, for which the call in test [20], in test [14], in [15] and in [19] was inactive.
`CCO[Si](OCC)(OCC)c1ccccc1`: the compound was classed as inactive in test [14], in [16] and in test [17].
Take `COc1c2occc2cc2ccc(=O)oc12`: the compound was classed as inactive in test [20], in test [16] and in test [19]. The AC50 in [17] is 14.5 µM (active).
As for `CC(=O)CC(=O)OC(C)(C)C`, the compound was classed as inactive in test [18].
As for `COc1ccc2ccccc2c1`, the outcome in test [20], in test [14] and in test [16] was inactive.
As to `CC(C)(C)C(=O)C(=O)O`, the compound was classed as inactive in test [18].
Consider `CC[N+](CC)(CC(=O)Nc1c(C)cccc1C)Cc1ccccc1`, for which the call in test [20], in test [14], in test [15], in test [1], in test [16] and in test [2] was inactive. In addition, the compound was called inactive in test [17], in test [3], in test [4], in test [5], in [6] and in test [7]. Moreover, the result in test [8], in test [9], in test [10], in test [11], in test [12] and in [13] was inactive. Moreover, the compound was called inactive in test [19].
Regarding `CCCCCCCCCCCCSC#N`, the half-maximal activity concentration (AC50) in [18] is 6.16 µM (active).
With `CCCCC(CC)COC(=O)C=Cc1ccc(OC)cc1` (configuration not stated), the AC50 in [1] was 5.17 µM (active) and 7.14 µM (active); in [3] it was 27.5 µM (active) and 11.4 µM (active); in test [5], 33.3 µM (active) and 38.7 µM (active); in test [7], 5.26 µM (active) and 3.42 µM (active); in test [11], 6.67 µM (active); in [13], 7.72 µM (active). The outcome in [2], in [4], in test [6], in test [8], in [9] and in [10] was inactive. In addition, the outcome in [11], in test [12] and in test [13] was inactive.
`C=CCOCC(CC)(CO)COCC=C`: the outcome in test [15], in test [17] and in test [19] was inactive.
In the case of `C1CN(CCOCCN2CCOCC2)CCO1`, the outcome in test [1], in test [2], in test [3], in test [4], in test [5] and in test [6] was inactive. For the same compound, the outcome in test [7], in [8], in test [9], in test [10], in test [11] and in test [12] was inactive. The result in test [13] was inactive.
As for `CC/C=C\CCO`, the result in test [14], in test [15], in test [16] and in [19] was inactive.
`COc1ccc(COC=O)cc1`: the compound was called inactive in test [18].
In the case of `Cc1cccc(NC(=S)N(C)C)c1`, in test [18], the compound was classed as inactive.
Take `CNC(=O)Nc1ccc(Cl)c(Cl)c1`: the compound was called inactive in test [18].
As for `CCCCCCCCOCCCN`, the outcome in test [18] was inactive.
`CC(C)CC(=O)C1C(=O)c2ccccc2C1=O`: the outcome in test [18] was inactive.
For the compound `COC(=O)CCCC(=O)O`, in test [18], the result was inactive.
In the case of `Cc1oc(C)c(C(=O)Nc2ccccc2)c1C`, the compound was classed as inactive in [18].
